{"source": "the supplement of paper PMC12282887", "system": "E. coli BW25113 marRABp lux reporter", "test": "promoter activity interaction Z-score (Lux/OD deviation from empty-vector control); higher = stronger promoter induction by the compound", "description": "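E. coli BW25113 (wild type or ΔmarA/ΔsoxS/Δrob) carrying pTU175 luxCDABE promoter reporters was grown in LB in 384-well plates at 37°C with each of 94 compounds at 4 two-fold concentrations, in biological duplicates. Luminescence and OD600 were read every 30 min for 12 h and integrated as AUC over 8 h (0-8 h WT, 1-9 h mutants). Lux AUC was divided by OD AUC; the interaction score is the residual of a Huber robust fit of each promoter against the empty-vector control, then Z-transformed per promoter.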", "note": "± gives the standard deviation of the averaged measurements.", "data": [{"smiles": "N=C(NCCCCCCNC(=N)NC(=N)Nc1ccc(Cl)cc1)NC(=N)Nc1ccc(Cl)cc1", "note": "[Chlorhexidine]", "values": [{"measurement": "promoter activity interaction Z-score", "setting": "0.063 µg/ml, genetic background: wild type", "result": "-0.0555 ± 0.078"}, {"measurement": "promoter activity interaction Z-score", "setting": "0.063 µg/ml, genetic background: ΔmarA", "result": "0.0409 ± 0.0035"}, {"measurement": "promoter activity interaction Z-score", "setting": "0.063 µg/ml, genetic background: Δrob", "result": "0.173 ± 0.2"}, {"measurement": "promoter activity interaction Z-score", "setting": "0.063 µg/ml, genetic background: ΔsoxS", "result": "0.0219 ± 0.055"}, {"measurement": "promoter activity interaction Z-score", "setting": "0.13 µg/ml, genetic background: wild type", "result": "-0.193 ± 0.069"}, {"measurement": "promoter activity interaction Z-score", "setting": "0.13 µg/ml, genetic background: ΔmarA", "result": "-0.0353 ± 0.43"}, {"measurement": "promoter activity interaction Z-score", "setting": "0.13 µg/ml, genetic background: Δrob", "result": "0.0384 ± 0.087"}, {"measurement": "promoter activity interaction Z-score", "setting": "0.13 µg/ml, genetic background: ΔsoxS", "result": "0.0405 ± 0.19"}, {"measurement": "promoter activity interaction Z-score", "setting": "0.25 µg/ml, genetic background: wild type", "result": "0.0425 ± 0.12"}, {"measurement": "promoter activity interaction Z-score", "setting": "0.25 µg/ml, genetic background: ΔmarA", "result": "-0.101 ± 0.24"}, {"measurement": "promoter activity interaction Z-score", "setting": "0.25 µg/ml, genetic background: Δrob", "result": "0.121 ± 0.2"}, {"measurement": "promoter activity interaction Z-score", "setting": "0.25 µg/ml, genetic background: ΔsoxS", "result": "0.165 ± 0.33"}, {"measurement": "promoter activity interaction Z-score", "setting": "0.51 µg/ml, genetic background: wild type", "result": "-0.283 ± 0.1"}, {"measurement": "promoter activity interaction Z-score", "setting": "0.51 µg/ml, genetic background: ΔmarA", "result": "0.127 ± 0.37"}, {"measurement": "promoter activity interaction Z-score", "setting": "0.51 µg/ml, genetic background: Δrob", "result": "-0.0583 ± 0.11"}, {"measurement": "promoter activity interaction Z-score", "setting": "0.51 µg/ml, genetic background: ΔsoxS", "result": "0.00237 ± 0.085"}]}, {"smiles": "Cc1ncc([N+](=O)[O-])n1CCO", "note": "[Metronidazole]", "values": [{"measurement": "promoter activity interaction Z-score", "setting": "0.11 µg/ml, genetic background: wild type", "result": "0.18 ± 0.22"}, {"measurement": "promoter activity interaction Z-score", "setting": "0.11 µg/ml, genetic background: ΔmarA", "result": "-0.0383 ± 0.16"}, {"measurement": "promoter activity interaction Z-score", "setting": "0.11 µg/ml, genetic background: Δrob", "result": "-0.0923 ± 0.23"}, {"measurement": "promoter activity interaction Z-score", "setting": "0.11 µg/ml, genetic background: ΔsoxS", "result": "-0.209 ± 0.08"}, {"measurement": "promoter activity interaction Z-score", "setting": "0.21 µg/ml, genetic background: wild type", "result": "0.0869 ± 0.33"}, {"measurement": "promoter activity interaction Z-score", "setting": "0.21 µg/ml, genetic background: ΔmarA", "result": "-0.213 ± 0.16"}, {"measurement": "promoter activity interaction Z-score", "setting": "0.21 µg/ml, genetic background: Δrob", "result": "0.0389 ± 0.047"}, {"measurement": "promoter activity interaction Z-score", "setting": "0.21 µg/ml, genetic background: ΔsoxS", "result": "0.0145 ± 0.012"}, {"measurement": "promoter activity interaction Z-score", "setting": "0.43 µg/ml, genetic background: wild type", "result": "-0.113 ± 0.25"}, {"measurement": "promoter activity interaction Z-score", "setting": "0.43 µg/ml, genetic background: ΔmarA", "result": "0.07 ± 0.011"}, {"measurement": "promoter activity interaction Z-score", "setting": "0.43 µg/ml, genetic background: Δrob", "result": "0.119 ± 0.23"}, {"measurement": "promoter activity interaction Z-score", "setting": "0.43 µg/ml, genetic background: ΔsoxS", "result": "-0.0739 ± 0.18"}, {"measurement": "promoter activity interaction Z-score", "setting": "0.86 µg/ml, genetic background: wild type", "result": "0.0285 ± 0.35"}, {"measurement": "promoter activity interaction Z-score", "setting": "0.86 µg/ml, genetic background: ΔmarA", "result": "0.0853 ± 0.054"}, {"measurement": "promoter activity interaction Z-score", "setting": "0.86 µg/ml, genetic background: Δrob", "result": "0.0343 ± 0.03"}, {"measurement": "promoter activity interaction Z-score", "setting": "0.86 µg/ml, genetic background: ΔsoxS", "result": "-0.0303 ± 0.042"}]}, {"smiles": "NC[C@H]1O[C@H](O[C@H]2[C@H](O)[C@@H](O[C@H]3O[C@H](CO)[C@@H](O)[C@H](N)[C@H]3O)[C@H](N)C[C@@H]2N)[C@H](N)C[C@@H]1O", "note": "[Tobramycin]", "values": [{"measurement": "promoter activity interaction Z-score", "setting": "0.12 µg/ml, genetic background: wild type", "result": "-0.211 ± 0.075"}, {"measurement": "promoter activity interaction Z-score", "setting": "0.12 µg/ml, genetic background: ΔmarA", "result": "-0.0912 ± 0.16"}, {"measurement": "promoter activity interaction Z-score", "setting": "0.12 µg/ml, genetic background: Δrob", "result": "-0.0729 ± 0.021"}, {"measurement": "promoter activity interaction Z-score", "setting": "0.12 µg/ml, genetic background: ΔsoxS", "result": "-0.3 ± 0.41"}, {"measurement": "promoter activity interaction Z-score", "setting": "0.23 µg/ml, genetic background: wild type", "result": "-0.379 ± 0.14"}, {"measurement": "promoter activity interaction Z-score", "setting": "0.23 µg/ml, genetic background: ΔmarA", "result": "-0.269 ± 0.26"}, {"measurement": "promoter activity interaction Z-score", "setting": "0.23 µg/ml, genetic background: Δrob", "result": "-0.264 ± 0.11"}, {"measurement": "promoter activity interaction Z-score", "setting": "0.23 µg/ml, genetic background: ΔsoxS", "result": "-0.0572 ± 0.44"}, {"measurement": "promoter activity interaction Z-score", "setting": "0.47 µg/ml, genetic background: wild type", "result": "0.112 ± 0.2"}, {"measurement": "promoter activity interaction Z-score", "setting": "0.47 µg/ml, genetic background: ΔmarA", "result": "0.108 ± 0.0063"}, {"measurement": "promoter activity interaction Z-score", "setting": "0.47 µg/ml, genetic background: Δrob", "result": "0.123 ± 0.14"}, {"measurement": "promoter activity interaction Z-score", "setting": "0.47 µg/ml, genetic background: ΔsoxS", "result": "0.021 ± 0.34"}]}]}
